From PubChem BioAssay AID489043 (National Center for Advancing Translational Sciences (NCATS), 2010)
Results filed as inconclusive are left out. A call without a number means that no potency is given here. Activity calls are given as the source filed them. Calls follow the shape of the dose curve; as a rule, active = well fitted activation curve with a large enough effect; inconclusive = small, poorly fitted or top-dose-only effect; inactive = flat fitted curve, though single readings scatter.

Each molecule was assayed against Relaxin receptor 2 (Homo sapiens) (UniProt Q8WXD0) (assay: qHTS Assay for Agonists of the Relaxin Receptor RXFP1: RXFP2 Hit Validation). Settings: HEK293 RXFP2 cAMP TR-FRET, 30 min; series mostly up to 44.7 µM.
Chain of Relaxin receptor 2 (Homo sapiens) (Q8WXD0 whole entry, looked up): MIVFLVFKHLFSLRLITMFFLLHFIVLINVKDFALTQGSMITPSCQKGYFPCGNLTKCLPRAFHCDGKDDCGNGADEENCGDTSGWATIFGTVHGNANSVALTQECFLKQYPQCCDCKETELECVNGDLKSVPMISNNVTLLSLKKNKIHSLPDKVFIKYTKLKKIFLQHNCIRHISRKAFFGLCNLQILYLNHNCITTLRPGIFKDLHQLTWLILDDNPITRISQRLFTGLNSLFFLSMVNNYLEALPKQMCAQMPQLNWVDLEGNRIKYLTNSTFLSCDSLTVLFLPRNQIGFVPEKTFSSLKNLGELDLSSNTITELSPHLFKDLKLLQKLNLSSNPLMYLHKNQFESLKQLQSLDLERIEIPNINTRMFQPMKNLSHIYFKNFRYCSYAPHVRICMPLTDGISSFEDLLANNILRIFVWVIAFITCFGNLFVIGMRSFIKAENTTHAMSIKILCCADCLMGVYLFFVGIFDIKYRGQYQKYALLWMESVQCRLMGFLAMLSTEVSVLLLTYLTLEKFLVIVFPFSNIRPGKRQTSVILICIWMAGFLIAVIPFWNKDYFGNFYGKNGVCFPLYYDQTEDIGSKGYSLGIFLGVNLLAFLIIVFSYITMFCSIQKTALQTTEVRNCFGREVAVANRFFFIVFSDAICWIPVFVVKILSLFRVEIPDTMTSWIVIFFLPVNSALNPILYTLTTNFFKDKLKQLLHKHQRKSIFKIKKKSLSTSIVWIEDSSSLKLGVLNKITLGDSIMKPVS
Text: NIH Chemical Genomics Center [NCGC] NIH Molecular Libraries Probe Production Centers Network [MLPCN] MLPCN Grant: R03 MH085705-01A1 Assay Submitter (PI): Alexander Agoulnik NCGC Assay Overview: The relaxin hormone is involved in the variety of biological functions in normal tissues and diseases. The role of relaxin is well-established in female reproduction and parturition, mammary gland and endometrial development, maintenance of myometrial quiescence during pregnancy. Relaxin signaling through its G protein-coupled receptor (GPCR) RXFP1 results in ECM remodeling through regulation of collagen deposition, cell invasiveness, proliferation and overall tissue homeostasis. […] Recombinant human relaxin (rhRlx) is currently being tested in clinical trials as a protective agent in congestive heart failure, in treating severe preeclampsia, and as an anti-fibrotic agent in systemic sclerosis. Upon relaxin binding RXFP1 activation leads to the activation of adenylate cyclase (AC) via Gs. cAMP will activate PKA, which phosphorylates many signaling proteins. Thus, detection of cAMP increase is an easy and reliable indication of relaxin receptor activation. To screen for agonists of the relaxin receptor, a HEK293T cell line stably transfected with RXFP1 was used. RXFP1 activation was assayed by changes in cAMP levels as detected with a time-resolved fluorescence energy transfer (TR-FRET) cAMP detection kit. This assay measures activation of a cell expressing RXFP2, another GPCR targeted by relaxin, to determine the selectivity of compounds for RXFP1.
NCGC Assay Protocol Summary: This is a cell-based assay for cAMP second messenger response to screen for agonists of the RXFP2 receptor. The assay was conducted in the presence of a PDE4 inhibitor (Ro 20174). The cells were lysed and the cAMP levels were measured with a TR-FRET cAMP kit. Presence of cAMP in the cell lysate disrupts binding between the cryptate-labeled anti-cAMP and d2-labeled cAMP pair, leading to a decrease in the TR-FRET signal. Data were normalized to the controls for basal activity (buffer only) and 100% activity (29 nM porcine relaxin). The EC50 values were determined from concentration-response data modeled with the standard Hill equation 1536-well assay protocol for the HEK293 RXFP2 cAMP assay: (1) Add 3 ul HEK293 RXFP2 cell culture. 2000 cells/well in DMEM/F12, 10% FBS, 1x Pen/Strep (dispensed offline with MultiDrop Combi). (2) Incubate 16-24 hr at 37C, 5% CO2. (3) Add 1 ul 400uM Ro20174 in DPBS, 0.05% BSA, 0.005% Tween 20. (3) Add 23 nl compounds in DMSO solution. Final concentration was 0.5 - 58 uM. (4) Incubate 30 min at 37C, 5% CO2. (5) Add 1 ul cAMP-d2 in lysis buffer (HTRF cAMP HiRange kit, CisBio). (6) Add 1 ul anti-cAMP antibody-cryptate in lysis buffer (HTRF cAMP HiRange kit, CisBio). […]
Also: nearly all actives have a fitted effect of over 65% in size.
Potency is read from the fitted curve at half-maximal effect.

SMILES | Potency
Nc1ncc2[nH]cnc2n1 | 17.4 µM (active)
CCNC(=O)[C@H]1O[C@@H](n2cnc3c(N)ncnc32)[C@H](O)[C@@H]1O | 0.974 µM (active)
O=C(O)c1sc2cc(Cl)ccc2c1Cl | inactive
CCC(Oc1cc(Cl)ccc1Cl)C(=O)N1CCC2(CC1)OCCO2 (centres undefined) | inactive
